Data on 14 compounds can be found in PubChem BioAssay.

Assay [1] in a line: inhibitors of TNFa-induced NFkB p65 translocation, primary screen, imaging, HUVEC, MLSMR starter and 10KST1 sets (AID 438).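 For inhibition: signal is the nuclear over cytoplasmic p65 intensity ratio per well.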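 Note: compound added about 3h40 before a 20 min TNFalpha stimulation.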 As to conditions: HUVEC TNFa-induced p65 nuclear translocation; cell count: measured here: nuclei count (cytotoxicity indicator), at 2.08 µM; inhibition: at 2 µM, stronger effect = higher value, 0% TNFa-plus-vehicle, 100% no-TNFa wells.
Assay [2] in a line: inhibitors of mutant huntingtin aggregation, primary screen, imaging, exon1htt(103Q)mCFP cells, high-content imaging (AID 483;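 active = visual image review flags a hit and inhibition of aggregation exceeds 20%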;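 note: compound exposure lasted 3 days before fixation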;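 for nuclei count: percent of the per-plate median nuclei count of sample wells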). To be noted: exon1htt(103Q)mCFP cell line, aggregate imaging, at 2 µM; inhibition of aggregation: stronger effect = higher value; nuclei count: measured here: cell count, toxicity.
Assay [3] in a line: inhibitors of E-selectin induction by TNFa, primary screen, imaging, HUVEC, immunofluorescence, MLSMR starter and 10KST1 sets (AID 487;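 active = visually confirmed hit in the image check and inhibition above 20%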;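 for inhibition: signal is fraction of cell area covered by stained E-selectin grains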;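 for nuclei count: 100% = median nuclei count of all wells on the same plate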). As to conditions: HUVEC TNFalpha-induced E-selectin immunofluorescence imaging, at 2 µM; inhibition: stronger effect = higher value; nuclei count: measured here: cell number, toxicity.
Assay [4] has as its target Voltage-gated potassium channel subunit beta-2 (Rattus norvegicus) (UniProt P62483). Description: KvBeta enzyme negative modulators, primary screen, biochemical, NADPH fluorescence (AID 622;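 active = fluorescence slope higher than the sample average by over 3 SD, cut at about -0.22 in these data, passing the limit was not always enough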;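 note: slope of raw intensity against log time taken from 70 to 1610 s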). As to conditions: recombinant KvBeta, 4-cyanobenzaldehyde reduction, at 10 µM, stronger effect = higher value.
Assay [5] shares this target. Description: KvBeta positive modulators, primary screen, biochemical, NADPH fluorescence (AID 623;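 active = NADPH fluorescence slope more negative than the mean of all samples by about 3 SD, 99.7% confidence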;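 note: fluorescence intensity change per second fitted from 20 to 320 s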). As to conditions: Recombinant KvBeta, NADPH fluorescence decrease slope, 10 min; at 10 µM; stronger effect = lower value.
For assay [6], the target named is Alpha-2C adrenergic receptor (Homo sapiens) (UniProt P18825). Description: modulators of alpha2C/GIRK thallium flux, primary screen, cell-based, HEK293 alpha2C/GIRK1/2 (AID 624;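 active = fluorescence slope after compound addition differing from the mean of all screened samples at 99.7% confidence, in either direction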;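 note: slope of fluorescence ratio to pre-addition baseline per second over 15 to 24 s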). As to conditions: thallium flux BTC fluorescence, at 10 µM, actives lie on both sides.
Assay [7] can be described thus: inhibitors of Sendai virus-induced IRF3 signaling, primary screen, TLR/RLR signaling modifier project, cell-based, Sendai virus stimulus, luciferase, 10K MLSCN set (AID 602276;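 active = inhibition at or above 50% at 10 µM; inactive = inhibition below 50%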;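 note: firefly luciferase from ISG56 promoter only with Renilla not read in this screen; 0% = Sendai virus plus DMSO and 100% = medium plus DMSO without virus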). As to conditions: HEK293 RL24 IRF3 luciferase reporter, at 10 µM, stronger effect = higher value.
Assay [8] can be described thus: inhibitors of poly I:C-induced TLR3 signaling, primary screen, cell-based, poly I:C stimulus, luciferase, 10K MLSCN set (AID 602277;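 active = inhibition of the reporter signal at or above 50%; inactive = inhibition below 50%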). As to conditions: HEK293-TLR3 RL24 IRF3 luciferase reporter, at 10 µM, stronger effect = higher value. In general terms: A reporter such as luciferase makes a cellular process visible.

The structures appear in SMILES notation. Activity calls are given as the source filed them.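 Rule for the calls, unless noted: active = inhibition above 20% together with a positive visual image hit; inconclusive = visual image hit but inhibition not above 20%; inactive = no visual image hit.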

Voltage-gated potassium channel subunit beta-2 (Rattus norvegicus), sequence (P62483 whole entry, looked up): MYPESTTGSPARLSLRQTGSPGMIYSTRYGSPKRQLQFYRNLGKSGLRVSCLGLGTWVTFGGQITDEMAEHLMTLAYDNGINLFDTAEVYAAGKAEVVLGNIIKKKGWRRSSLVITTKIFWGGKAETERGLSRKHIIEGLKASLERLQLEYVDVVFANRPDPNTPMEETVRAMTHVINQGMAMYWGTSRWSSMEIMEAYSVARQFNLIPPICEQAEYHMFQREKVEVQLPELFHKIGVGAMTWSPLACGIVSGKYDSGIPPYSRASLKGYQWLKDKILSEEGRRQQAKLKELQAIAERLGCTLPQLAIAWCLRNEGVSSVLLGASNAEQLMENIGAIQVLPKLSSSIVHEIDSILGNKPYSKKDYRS
Alpha-2C adrenergic receptor (Homo sapiens), sequence (P18825 whole entry, looked up): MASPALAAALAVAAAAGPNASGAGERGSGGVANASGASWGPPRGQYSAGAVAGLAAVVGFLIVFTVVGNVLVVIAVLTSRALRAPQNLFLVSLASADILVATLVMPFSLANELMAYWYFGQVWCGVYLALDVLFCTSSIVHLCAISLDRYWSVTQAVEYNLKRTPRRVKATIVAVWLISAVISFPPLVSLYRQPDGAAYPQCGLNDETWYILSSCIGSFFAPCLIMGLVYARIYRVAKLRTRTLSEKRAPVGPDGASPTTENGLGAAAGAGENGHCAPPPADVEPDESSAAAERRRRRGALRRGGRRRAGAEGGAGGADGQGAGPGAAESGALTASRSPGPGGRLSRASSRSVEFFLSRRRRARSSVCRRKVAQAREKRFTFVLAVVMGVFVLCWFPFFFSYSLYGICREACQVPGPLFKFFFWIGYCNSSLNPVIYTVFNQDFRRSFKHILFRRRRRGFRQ

Turning to `O=C1CC(c2ccccc2)CC(O)=C1C=NCCN1CCOCC1` (centres undefined), in assay [1], the cell count was 541. Besides, the inhibition – broadly, the relative decrease from the control value, in per cent – is -2.9% (inactive) in assay [1], 37.7% (inactive) in assay [3], 7.02% (inactive) in assay [7] and 31.4% (inactive) in assay [8]. In addition, in assay [2], the inhibition of aggregation is 24.1% (inactive). The nuclei count in assay [2] worked out at 94.3%; in assay [3], 99.1%. For the same compound, in assay [4], the fluorescence slope is -0.441 (inactive). For the same compound, the NADPH fluorescence slope in assay [5] was 1.8e-05 (inactive). Besides, in assay [6], the slope was 0.00626 (inactive).
For the compound `COc1cccc(-c2cc(C(=O)NCc3ccc(Cl)cc3)no2)c1`, the cell count in assay [1] amounted to 475. Moreover, the inhibition was -3.9% (inactive) in assay [1], 13.3% (inactive) in assay [3], 46% (inactive) in assay [7] and -11.6% (inactive) in assay [8]. Also, the inhibition of aggregation in assay [2] is -3.3% (inactive). For the same compound, the nuclei count in assay [2] is 103%; in assay [3], 95.6%. In addition, in assay [4], the fluorescence slope is -0.474 (inactive). Besides, the NADPH fluorescence slope in assay [5] was 1.7e-05 (inactive). Further, the slope in assay [6] was 0.00826 (inactive).
On to `Cc1nn(-c2ccccc2)c(Cl)c1C(=O)NCC(=O)O`, for which the cell count in assay [1] came to 296. The inhibition in assay [1] was 3.9% (inactive); in assay [3], -22.6% (inactive); in assay [7] it was 11.2% (inactive); in assay [8], 25.8% (inactive). Further, in assay [2], the inhibition of aggregation is -6.8% (inactive). Also, the nuclei count came to 100% in assay [2] and 117% in assay [3]. Further, the fluorescence slope in assay [4] is -0.399 (inactive). For the same compound, the NADPH fluorescence slope in assay [5] was -6.1e-05 (inactive). In addition, the slope in assay [6] was 0.00396 (inactive).
Turning to `Cc1oc(-c2ccc(Cl)cc2)nc1CS(=O)CC(=O)NCCCN(C)C1CCCCC1` (centres undefined), in assay [1], the cell count stood at 584. Also, the inhibition in assay [1] was 3.8% (inactive); in assay [3], -47% (inactive); in assay [7] it was 15.7% (inactive); in assay [8], 30.4% (inactive). Also, the inhibition of aggregation in assay [2] was -6.2% (inactive). The values for the nuclei count in assay [2] and in assay [3] were 94.6% and 127%, respectively. Further, the fluorescence slope in assay [4] was -0.603 (inactive). Also, the NADPH fluorescence slope in assay [5] was 1.3e-05 (inactive). The slope in assay [6] is 0.00462 (inactive).
For the compound `O=C(CSc1nnnn1-c1ccc2c(c1)OCO2)NCc1cccs1`, the cell count in assay [1] amounted to 240. For the same compound, the inhibition in assay [1] was 4.8% (inactive); in assay [3], -66.6% (inactive); in assay [7], 33.3% (inactive); in assay [8] it was -10.4% (inactive). The inhibition of aggregation in assay [2] was 2.8% (inactive). The nuclei count in assay [2] is 90.3%; in assay [3] it was 98.8%. Besides, the fluorescence slope in assay [4] is -0.447 (inactive). Moreover, in assay [5], the NADPH fluorescence slope was 9.8e-06 (inactive). Further, the slope in assay [6] was 0.00659 (inactive).
With `O=C1C(Cl)=C(N2CCOCC2)C(=O)N1CCc1ccccc1`, in assay [1], the cell count came out at 373. For the same compound, the inhibition was 2.8% (inactive) in assay [1], -20.9% (inactive) in assay [3], -18.6% (inactive) in assay [7] and -16.7% (inactive) in assay [8]. Further, the inhibition of aggregation in assay [2] was -26.1% (inactive). The nuclei count in assay [2] stood at 97.1%; in assay [3], 94.6%. Also, the fluorescence slope in assay [4] was -0.356 (inactive). For the same compound, the NADPH fluorescence slope in assay [5] was -8.5e-06 (inactive). For the same compound, the slope in assay [6] is 0.0076 (inactive).
Take `CC(C)Cn1c(N)c(C(=O)COC(=O)c2cc(-c3ccco3)nc3ccccc23)c(=O)n(C)c1=O`: the cell count in assay [1] came to 381. In addition, the inhibition in assay [1] is -2.2% (inactive); in assay [3], -133% (inactive); in assay [7], 15.4% (inactive); in assay [8], -3.29% (inactive). Further, the inhibition of aggregation in assay [2] was -4.3% (inactive). Also, the nuclei count in assay [2] was found to be 100%; in assay [3] it was 110%. In assay [4], the fluorescence slope was -0.482 (inactive). For the same compound, the NADPH fluorescence slope in assay [5] is -1.1e-05 (inactive). The slope in assay [6] is 0.00566 (inactive).
As for `CCCS(=O)(=O)N1CCN(C(=O)c2cccnc2)CC1`, the cell count in assay [1] was 374. In addition, the inhibition in assay [1] was 5.5% (inactive); in assay [3], 18.3% (inactive); in assay [7], 8.38% (inactive); in assay [8], 19.6% (inactive). Also, the inhibition of aggregation in assay [2] was -5.9% (inactive). The nuclei count in assay [2] came out at 98.3%; in assay [3] it was 114%. In addition, the fluorescence slope in assay [4] was -0.431 (inactive). The NADPH fluorescence slope in assay [5] was -6.9e-05 (inactive). The slope in assay [6] is 0.0059 (inactive).
Consider `CCOC(=O)c1c(-c2ccc(C)o2)csc1NC(=O)COC(=O)c1cccs1`, for which the cell count in assay [1] worked out at 478. Besides, the inhibition in assay [1] is -7.8% (inactive); in assay [3] it was -41.5% (inactive); in assay [7], 7.28% (inactive); in assay [8], 15.5% (inactive). Besides, the inhibition of aggregation in assay [2] is 10% (inactive). Moreover, the nuclei count in assay [2] was found to be 66.4%; in assay [3], 113%. Moreover, the fluorescence slope in assay [4] is -0.403 (inactive). For the same compound, the NADPH fluorescence slope in assay [5] was -5.7e-05 (inactive). Moreover, the slope in assay [6] is 0.00798 (inactive).
For `Cc1cc(C)cc(N2C(=O)CC(N3CCOCC3)C2=O)c1` (centres undefined), the cell count in assay [1] came to 459. Besides, the inhibition is 3% (inactive) in assay [1], 38.6% (inactive) in assay [3], 13.8% (inactive) in assay [7] and 32.5% (inactive) in assay [8]. Also, the inhibition of aggregation in assay [2] is -4.9% (inactive). The nuclei count in assay [2] turned out to be 105%; in assay [3], 98.8%. Besides, the fluorescence slope in assay [4] was -0.355 (inactive). The NADPH fluorescence slope in assay [5] is 3e-05 (inactive). In addition, in assay [6], the slope was 0.00693 (inactive).
In the case of `Cc1occc1-c1nc(-c2ccncc2)no1`, in assay [1], the cell count turned out to be 706. For the same compound, the inhibition in assay [1] is 7.3% (inactive); in assay [3], -46.6% (inactive); in assay [7], -46.9% (inactive); in assay [8], -90.8% (inactive). Moreover, the inhibition of aggregation in assay [2] is 6% (inactive). For the same compound, the nuclei count amounted to 95.3% in assay [2] and 126% in assay [3]. Further, the fluorescence slope in assay [4] was -0.523 (inactive). In assay [5], the NADPH fluorescence slope is 1.8e-05 (inactive). Moreover, in assay [6], the slope is 0.00583 (inactive).
As to `Cc1cc(C)n2cc(CSc3nnnn3C)nc2n1`, in assay [1], the cell count was determined as 532. Moreover, the inhibition in assay [1] is -36.9% (inactive); in assay [3], 36.6% (inactive); in assay [7] it was 15.1% (inactive); in assay [8], 19.7% (inactive). The inhibition of aggregation in assay [2] was 9.5% (inactive). Besides, the nuclei count in assay [2] turned out to be 106%; in assay [3] it was 65.8%. In addition, the fluorescence slope in assay [4] is -0.256 (inactive). For the same compound, the NADPH fluorescence slope in assay [5] is -4.3e-06 (inactive). Moreover, in assay [6], the slope was 0.00505 (inactive).
Turning to `NC(=O)COC(=O)CNC(=O)c1ccc(Cl)cc1`, in assay [1], the cell count came to 450. In addition, the inhibition in assay [1] is 11.7% (inactive); in assay [3], 20.5% (inactive); in assay [7] it was 18.5% (inactive); in assay [8] it was 17.3% (inactive). Also, in assay [2], the inhibition of aggregation was 4.1% (inactive). Also, the nuclei count in assay [2] is 106%; in assay [3], 111%. Besides, the fluorescence slope in assay [4] is -0.521 (inactive). Besides, the NADPH fluorescence slope in assay [5] was -1.3e-05 (inactive). Moreover, the slope in assay [6] was 0.00666 (inactive).
In the case of `O=C(Nc1nc(-c2cccs2)cs1)c1cccc(S(=O)(=O)N2CCCCC2)c1`, the cell count in assay [1] came to 503. The inhibition was 0% (inactive) in assay [1], -108% (inactive) in assay [3], 6.17% (inactive) in assay [7] and -7.26% (inactive) in assay [8]. In addition, the inhibition of aggregation in assay [2] is -5.4% (inactive). The nuclei count in assay [2] came out at 110%; in assay [3], 124%. In assay [4], the fluorescence slope is -0.479 (inactive). Besides, in assay [5], the NADPH fluorescence slope is -2.5e-05 (inactive). Further, in assay [6], the slope was 0.00684 (inactive).
